Screening data: PubChem BioAssay, National Center for Advancing Translational Sciences (NCATS)
HT1080NT lethal: qHTS for induction of synthetic lethality in tumor cells producing 2HG: qHTS for the HT-1080-NT fibrosarcoma cell line | Potency, µM (titrated, usually from 46.1 µM), inactives show top-dose activity, negative = less viability, actives largely listed as cytotoxic | 1.6% of 360,000 active | HT-1080-NT fibrosarcoma viability, CellTiter-Glo ATP luminescence, 48 h;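 note: NT is the 2HG producing partner of a matched IDH1 knockdown line; potency is the fitted concentration of half-maximal effect; 0% = DMSO-treated cells and -100% = media-only wells without cells; nearly all actives have a fitted effect of over 55% in size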
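750 cells/well, RPMI + 5% FBS; 2 h settle, compound pin-transfer, 48 h at 37 degrees C. CellTiter-Glo 10 min RT, luminescence. Normalized to DMSO and media-only wells.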
HT1080 IDH1KD tx: qHTS for induction of synthetic lethality in tumor cells producing 2HG: qHTS for the HT-1080-IDH1KD cell line; HT-1080 IDH1 knockdown viability, ATP luminescence, 48 h; Potency, µM (doses to about 46.1 µM), for the others: at the highest dose activity, negative = toxicity, hits mostly cytotoxic; 2% of 360,000 active;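 note: potency is the fitted concentration of half-maximal effect; 0% = DMSO wells and -100% = cell-free medium wells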
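Using the IDH1-knockdown HT-1080 line run in the same batch and compound series as the NT line, viability after 48 h at 37 °C was determined by CellTiter-Glo luminescence and expressed as % activity.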
TDP1 cell noCPT: qHTS for Inhibitors of human tyrosyl-DNA phosphodiesterase 1 (TDP1): qHTS in cells in absence of CPT. Potency, µM (top dose mostly 46.2 µM), inactives show at the top dose activity change, negative = growth inhibition, actives largely listed as inhibitors. AID 686978, 2013. 15% of 420,000 active. DT40 Tdp1-/- hTDP1 cells, no CPT, ATP luminescence, 48 h; note: potency is the fitted concentration of half-maximal effect; nearly all actives have a fitted effect of over 55% in size
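A cellular qHTS used chicken DT40 cells lacking endogenous Tdp1 but carrying stably transfected human TDP1. Compounds were applied without camptothecin, and cell growth kinetics were judged by ATP-dependent luminescence after ≥48 hr.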
TDP1 cell CPT: qHTS for Inhibitors of human tyrosyl-DNA phosphodiesterase 1 (TDP1): qHTS in cells in presence of CPT | 12% of 420,000 active | AID 686979, 2013 | chicken DT40 Tdp1-/-;hTDP1 cells + 20 nM CPT, ATP luminescence, 48 h | Potency, µM (top dose mostly 46.2 µM), inactives show at the highest dose activity change, negative = growth inhibition, actives largely listed as inhibitors; note: potency is the fitted concentration of half-maximal effect; nearly all actives have a fitted effect of over 55% in size
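Chicken DT40 Tdp1-/- cells stably complemented with human TDP1 were seeded at 400 cells/well in medium containing 20 nM camptothecin, exposed to pin-transferred compounds, and grown at 37 °C for at least 48 hr. Viability was read as ATP luminescence.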
IL1B secr inh: qHTS for Inhibitors of Inflammasome Signaling: IL-1-beta AlphaLISA Primary Screen; THP-1 LPS/ATP IL-1B secretion, AlphaLISA, 16 h; stronger effect = lower value; 4.7% of 360,000 active; activity change, % at 57.5 µM; in the data active = activity change below about -50%; inconclusive = mostly about -30% to -49%
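THP-1 cells pretreated 1 hr with compounds (up to 57.5 uM final), then stimulated with LPS (250 ng/mL final) plus ATP (1.25 mM final); secreted IL-1B measured by AlphaLISA after 16 hr, decreased signal indicating inhibition.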
Starred values were filed as active, the others as inactive. Sampled rows, rich in hits. Any-hit rate of the full collection: about 19%. Unless noted, calls come from the whole dose curve; as a rule, active = well fitted curve in the direction sought with a large enough effect; inconclusive = small, poorly fitted or top-dose-only effect, or another doubt; inactive = no such curve, though single readings can be large; an effect the other way counts as inactive or inconclusive. Unless noted, % is set by controls: 0 for no effect and ±100 for the full control effect.

Screening Cc1cnc(C)c(-c2ccc(F)c3c2OC(CNC(=O)/C=C/c2cccs2)C3)n1 (stereo not drawn) returned TDP1 cell noCPT 21µM* and TDP1 cell CPT inconclusive.
`O=S(=O)(c1cccc(F)c1)N1CCN(Cc2ccc3c(c2)OCO3)CC1` gave HT1080NT lethal 14%, HT1080 IDH1KD tx 9%, TDP1 cell noCPT -22%, TDP1 cell CPT -15% and IL1B secr inh 2.
Screening CCOC(=O)C1=C(c2ccccc2)c2ccccc2N(S(=O)(=O)C(F)(F)F)C1C(=O)OCC (stereo not drawn) returned HT1080NT lethal 4%, HT1080 IDH1KD tx 2%, TDP1 cell noCPT inconclusive, TDP1 cell CPT inconclusive and IL1B secr inh -4.
`CCCc1ccc(C2C3=C(CC(C)(C)CC3=O)NC3=C2C(=O)c2ccccc23)cc1` (stereo not drawn) gave HT1080NT lethal inconclusive, HT1080 IDH1KD tx inconclusive, TDP1 cell noCPT 16µM*, TDP1 cell CPT 21µM* and IL1B secr inh inconclusive.
COc1cc(OC)c(NC(=O)Cn2c(=O)cc(C(F)(F)F)c3c(C)nn(C)c32)cc1Cl was read as TDP1 cell noCPT 7% and TDP1 cell CPT -4%.
Screening CC(NC(=O)Cn1cccc1)c1ccccc1 (stereo not drawn) returned HT1080NT lethal 15%, HT1080 IDH1KD tx 12%, TDP1 cell noCPT -29%, TDP1 cell CPT -4% and IL1B secr inh -3.
COc1ccc(C(=O)N2CCC3(CC2)CCN(c2cccc(-c4ccccc4)c2)CC3)cc1 was read as TDP1 cell noCPT 0.23µM* and TDP1 cell CPT 0.12µM*.
`Cn1c(=O)c2c(nc(N/N=C/c3cccnc3)n2Cc2ccccc2)n(C)c1=O` gave HT1080NT lethal -5%, HT1080 IDH1KD tx -2%, TDP1 cell noCPT 26µM*, TDP1 cell CPT 12µM* and IL1B secr inh 30.
Screening COc1ccc(CCNS(=O)(=O)c2ccc(N3CCCC3=O)cc2)cc1 returned HT1080NT lethal -8%, HT1080 IDH1KD tx -6%, TDP1 cell noCPT 21µM*, TDP1 cell CPT 21µM* and IL1B secr inh -3.
For COc1ccc(Cl)cc1NC(=O)Nc1ccc(C(=O)N2CCCC2)cc1 the results were HT1080NT lethal inconclusive, HT1080 IDH1KD tx inconclusive, TDP1 cell noCPT inconclusive, TDP1 cell CPT inconclusive and IL1B secr inh -64*.
COc1cccc2sc(N(CCN(C)C)C(=O)c3ccc(S(=O)(=O)N4CCCC4)cc3)nc12 was read as HT1080NT lethal 2%, HT1080 IDH1KD tx -18%, TDP1 cell noCPT inconclusive, TDP1 cell CPT 2% and IL1B secr inh inactive.
For O=C(/C=C/c1ccccc1)NC(NC(=S)Nc1cc(Cl)ccc1Cl)C(Cl)(Cl)Cl (stereo not drawn) the results were HT1080NT lethal inconclusive, HT1080 IDH1KD tx inconclusive, TDP1 cell noCPT 5.2µM*, TDP1 cell CPT 5.2µM* and IL1B secr inh -66*.
Screening O=C(Nc1ccc(Cl)c(Cl)c1)Nc1ccc(Br)cc1F returned HT1080NT lethal inconclusive, HT1080 IDH1KD tx 16µM*, TDP1 cell noCPT 12µM*, TDP1 cell CPT 5.8µM* and IL1B secr inh inconclusive.
For CCCCN1C2=C(C(=O)CCC2)C(c2ccc(Cl)c(Cl)c2)C2=C1c1ccccc1C2=O (stereo not drawn) the results were HT1080NT lethal 2%, HT1080 IDH1KD tx 6%, TDP1 cell noCPT inconclusive, TDP1 cell CPT 16µM* and IL1B secr inh -11.
COc1ccc2ccccc2c1/C=N/NC(=O)c1ccc([N+](=O)[O-])cc1 was read as HT1080NT lethal 3%, HT1080 IDH1KD tx 1%, TDP1 cell noCPT -20%, TDP1 cell CPT 0% and IL1B secr inh -8.
For O=C(OC1CCOC1=O)C1CCN(S(=O)(=O)c2ccccc2)CC1 (stereo not drawn) the results were HT1080NT lethal 5%, HT1080 IDH1KD tx -2%, TDP1 cell noCPT 2%, TDP1 cell CPT 7% and IL1B secr inh 12.
CC1(C)CC(=O)C=C(NCCc2c[nH]c3ccccc23)C1 was read as HT1080NT lethal 8%, HT1080 IDH1KD tx 15%, TDP1 cell noCPT -10%, TDP1 cell CPT 19% and IL1B secr inh -13.
For CCn1c(CN2CCC(C)CC2)nc2cc(NC(=O)COc3ccc(Cl)c(C)c3)ccc21 the results were TDP1 cell noCPT 5.2µM* and TDP1 cell CPT 6.5µM*.
For COc1ccc(C2=NOC(C(=O)NCCCn3ccnc3)C2)cc1 (stereo not drawn) the results were HT1080NT lethal 1%, HT1080 IDH1KD tx 0%, TDP1 cell noCPT -20%, TDP1 cell CPT -5% and IL1B secr inh 4.
CC[n+]1c(/C=C2\C=C(C)CC(C)(C)C2)sc2ccccc21 was read as HT1080NT lethal inconclusive, HT1080 IDH1KD tx inconclusive, TDP1 cell noCPT 2.3µM*, TDP1 cell CPT 0.65µM* and IL1B secr inh -60*.
Screening CS(=O)(=O)c1ccc(C(=O)OCc2nnc(-c3ccccc3)o2)cc1[N+](=O)[O-] returned HT1080NT lethal 7.3µM*, HT1080 IDH1KD tx 4.1µM*, TDP1 cell noCPT 10µM*, TDP1 cell CPT 3.7µM* and IL1B secr inh -70*.
`O=S1(=O)N=C(N/N=C/c2cccs2)c2ccccc21` gave HT1080NT lethal -28%, HT1080 IDH1KD tx inconclusive, TDP1 cell noCPT inconclusive, TDP1 cell CPT -6% and IL1B secr inh -99*.
`COC(=O)C1C(=O)c2c([nH]c(C(=O)OC3CCCC3C)c2C)CC1C` (stereo not drawn) gave HT1080NT lethal -5%, HT1080 IDH1KD tx 0%, TDP1 cell noCPT 13µM*, TDP1 cell CPT 16µM* and IL1B secr inh -26.
`CCOC(=O)C1=CCC(c2ccc(N(CC)CC)cc2)N(S(=O)(=O)c2ccc(C)cc2)C1c1ccc([N+](=O)[O-])cc1` (stereo not drawn) gave HT1080NT lethal 12%, HT1080 IDH1KD tx 8%, TDP1 cell noCPT 6.5µM*, TDP1 cell CPT 7.3µM* and IL1B secr inh 23.
Cc1ccc(OCc2cc(C(=O)N3CCCC(O)C3)no2)cn1 (stereo not drawn) was read as HT1080NT lethal 3%, HT1080 IDH1KD tx 20%, TDP1 cell noCPT 0%, TDP1 cell CPT 1% and IL1B secr inh 24.
For COc1ccc(N2C(N)=NC(N)=NC2(C)C)cc1 the results were HT1080NT lethal 9.2µM*, HT1080 IDH1KD tx 8.2µM*, TDP1 cell noCPT 0.33µM*, TDP1 cell CPT inconclusive and IL1B secr inh 0.
Cc1cccc(C(=O)Nc2cccc(OCc3cc(=O)n4ccccc4n3)c2)c1 was read as TDP1 cell noCPT -7% and TDP1 cell CPT -4%.
Cc1cc(OCC(O)CN2CCN(c3ccccn3)CC2)cc(C)c1Cl (stereo not drawn) was read as HT1080NT lethal 16µM*, HT1080 IDH1KD tx inconclusive, TDP1 cell noCPT inconclusive, TDP1 cell CPT inconclusive and IL1B secr inh -69*.
